Data taken from ChEMBL document CHEMBL1201862, “PubChem BioAssay data set” (2004).
About 11,000 (3.5%) of roughly 310,000 compounds were called active. Inconclusive results (about 4%) are left out. The rule behind the calls is not given here. The sample as a whole holds a higher share of actives than the screen did.

Each molecule was assayed against T1, 4'-phosphopantetheinyl transferase ffp (Bacillus subtilis) (UniProt Q9F4F7) (assay: qHTS Assay for Inhibitors of Bacillus subtilis Sfp phosphopantetheinyl transferase (PPTase).).
T1 sequence (whole entry): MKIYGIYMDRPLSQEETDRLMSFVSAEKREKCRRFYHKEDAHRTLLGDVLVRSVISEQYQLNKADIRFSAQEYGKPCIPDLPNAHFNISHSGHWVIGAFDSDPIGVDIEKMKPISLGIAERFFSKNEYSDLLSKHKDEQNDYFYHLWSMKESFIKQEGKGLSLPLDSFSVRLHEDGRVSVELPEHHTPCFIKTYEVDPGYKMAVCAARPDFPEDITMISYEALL
Format: functional

SMILES | Potency
Cl[Te]1(Cl)OCCO1 | 0.158 µM (active)
